# Screening data as filed in PubChem BioAssay.
# TWEAK-Fn14 inh – inhibitors of TWEAK-Fn14 signaling, primary screen, luciferase reporter cells, uHTS. inhibition, % at 10 µM. TWEAK-stimulated Fn14 reporter cells, luciferase luminescence, 8 h. AID 1159606, 2016. 360,000 compounds, 2% hits; in the data active = inhibition above about 50%
# EBV LMP1 NFkB – EBV LMP1-driven NF-kappaB luciferase reporter inhibitors, primary screen, cell-based, luminescence, single point. inhibition, % at 12.5 µM. 350,000 compounds, 0.69% hits. AID 504558, 2011. LMP1-induced NF-kappaB luciferase reporter cells; in the data active = inhibition above about 41%;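 note: 0% = neutral control wells and 100% = reference inhibitor control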
# TRPM1 prom inh – inhibitors of MITF-dependent TRPM1 promoter reporter, primary screen, cell-based, SK-MEL-5, single point, luciferase; inhibition, % at 12.5 µM; 330,000 compounds, 0.83% hits; SK-MEL-5 TRPM1 promoter luciferase, 24 h; AID 488899, 2010;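 active = mean inhibition across replicates of 60% or more, whatever share of single replicates reaches that level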
# Shn3 inh set2 – reduction of Shn3 3'UTR firefly luciferase signal, primary screen, Schnurri-3 inhibitor project, cell-based, Clone20 osteoblasts, set 2. 360,000 compounds, 0.52% hits. Clone20 osteoblast Shn3 3'UTR firefly luciferase, 24 h. inhibition, % at 12.5 µM;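 active = mean inhibition of at least 75% with every replicate also reaching 75%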;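 note: 0% = median of neutral control wells and 100% = pilot-screen positive control compound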
# Peg3 promoter – Peg3 promoter-driven luciferase inhibitors, primary screen, cell-based, HeLa, luciferase luminescence; HeLa PEG-Prom luciferase reporter, overnight; inhibition, % at 20 µM; 360,000 compounds, 1.7% hits;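 active = inhibition of at least 50% at 20 µM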
# TROY signal inh – inhibitors of TROY-driven NF-kB signaling, primary screen, Q293 LMP1-TROYcd cells, NF-kB luciferase, uHTS | Q293 LMP1-TROYcd NF-kB luciferase reporter, 4 h | 360,000 compounds, 0.98% hits | inhibition, % at 10 µM;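 active = compounds whose plate-normalised and pattern-corrected inhibition of the luciferase reporter signal at the single screening dose is 50% or more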
# Numbers without * were called inactive; x = not tested or not shown; ! = not active in a repeat. Most compounds without a hit are left out; they make up all but 4.1% or so of the library.
SMILES,TWEAK-Fn14 inh,EBV LMP1 NFkB,TRPM1 prom inh,Shn3 inh set2,Peg3 promoter,TROY signal inh
Cc1sc2ncnc(N3CCC(C(=O)N(C)CC(=O)Nc4ccc(Cl)c(C(F)(F)F)c4)CC3)c2c1C,51.0*,10.6,7.2,79.8,64.4*,58.0*
O=c1c(/C=N/OCc2ccc(Cl)cc2Cl)c[nH]n1-c1cccc(Cl)n1,-40.7,2.9,9.0,2.6,-15.7,5.8
NS(=O)(=O)c1ccc(CCNC(=O)c2ccncc2)cc1,18.0,-2.1,5.4,0.8,0.4,-6.6
O=C(C1=C(O)C(=O)N(CCN2CCOCC2)C1c1ccc([N+](=O)[O-])cc1)c1cccs1 (centres undefined),-8.6,2.5,-3.5,-17.2,0.3,8.7
COC(=O)c1ccccc1OCCOc1ccccc1C(=O)OC,10.9,-4.3,10.9,-3.1,3.4,1.8
O=C(CCl)Nc1cc2[nH]c(=O)[nH]c2cc1Br,-15.4,3.0,57.4,-26.5,87.5*,9.2
CC[C@]1(c2ccccc2C)ON(c2ccccc2C(F)(F)F)C1=O,-1.8,0.8,10.2,-6.4,35.9,-2.8
COc1ccc(C2=Nn3c(nnc3-c3ccccc3F)SC2)cc1OCC1CC1,12.8,16.1,17.9,15.5,52.7*,51.4*
CN=c1scc(C)n1/N=C/c1cc(Br)c(O)c(Br)c1,-22.6,2.5,2.3,1.6,-14.4,4.9
O=C(Nc1cccnc1Cl)c1ccc2c(Cl)c3c(nc2c1)CCC3,54.4*,-23.4,-43.2,-98.9,-107.5,-4.6
CCc1ccc(/C=C/C(=O)C2C(=O)c3ccccc3C2=O)cc1,1.1,50.9*,-10.2,-30.9,-48.8,-43.8
O=C(Nc1ccc(-c2nc3ccc(NC(=O)c4cccs4)cc3[nH]2)cc1)c1cccs1,-127.5,-15.4,79.1*,77.5,65.6*,-1.0
COc1cccc(-c2nc(NCc3cccnc3)c3ccccc3n2)c1O,-22.6,-26.8,0.4,-30.0,-16.4,-49.0
O=C1C(=O)c2ccccc2C(O)=C1CCCCl,5.1,0.3,78.0*,14.3,40.4,-4.3
COc1ccc(/C=C2\CCc3ccccc3C2=O)cc1O,73.5*,-5.6,-12.0,-4.1,-211.0,30.5
CN(CC(=O)N1CCOCC1)S(=O)(=O)c1ccc2ccccc2c1,0.3,-10.2,-1.4,14.1,1.4,-1.8
CCOC(=O)N1CCN(CC(=O)Nc2ccccc2C(=O)Nc2ccccc2)CC1,-11.3,-3.3,18.1,-10.3,27.4,2.9
CCOC(=O)c1oc2ccccc2c1CSc1nnc(-c2ccco2)o1,58.5*,2.4,6.3,1.9,3.1,1.9
COc1ccc(-c2csc3ncnc(NCCN4CCOCC4)c23)cc1,45.4,46.4*,0.8,22.0,30.5,43.1
COc1ccc(C(=O)N2CCN(c3ccccc3)CC2)cc1S(=O)(=O)N1CCOCC1,4.4,4.7,-9.5,-15.6,-23.5,-5.2
Cc1ccc(OCC(=O)Nc2cccc(-c3nnc(-c4ccccc4)o3)c2)c(C)c1,13.5,7.8,-26.9,-10.7,-22.9,-29.6
Cc1cc2c(=O)n(Cc3ccco3)c(SCC(=O)c3ccc(Cl)s3)nc2s1,54.4*,8.6,2.3,83.1,4.0,11.1
Cc1csc(NC(=O)c2ccc(OCC3CCCO3)cc2)n1 (centres undefined),68.6*,34.9,-14.3,-11.0,-56.6,23.0
CCc1nnc(NC(=O)c2nc(Cl)ccc2Cl)s1,-6.3,-6.2,1.0,-1.5,9.4,-23.4
CC(=O)OCC(=O)[C@@]1(O)CC[C@H]2[C@@H]3CCC4=CC(=O)CC[C@]4(C)[C@H]3[C@@H](O)C[C@@]21C,1.1,86.1*!,-7.9,3.6,6.1,16.8
SMILES,TWEAK-Fn14 inh,EBV LMP1 NFkB,TRPM1 prom inh,Shn3 inh set2,Peg3 promoter,TROY signal inh
Cc1cc(/C=C2\SC(=S)N(C)C2=O)c(C)n1-c1cccc(O)c1,92.5*,12.7,23.5,-47.3,27.5,9.8
Nc1c(NC(=O)CC[n+]2ccccc2)cccc1[N+](=O)[O-],52.1*,2.4,6.4,-4.9,7.7,45.8
COc1ccc(/C=C/C(=O)c2cc(F)ccc2OC(=O)c2ccccc2OC)cc1OC,76.6*,-7.2,44.8,16.8,52.2*,54.9*
COc1ccccc1-c1cc(C(=O)Nc2cccnc2Cl)no1,-21.8,-11.1,-8.0,11.7,-13.8,-18.1
O=c1[nH]c(Sc2ccc([N+](=O)[O-])cc2[N+](=O)[O-])nc2ccccc12,-1.2,-5.7,6.6,2.5,-58.3,-43.4
C=CC(=O)NC1CC2CCC1(C)C2(C)C (centres undefined),0.8,2.5,3.2,2.2,4.9,8.0
O=C(c1ccccc1)c1ccc2nc(-c3ccc(NC(=O)c4ccccc4Br)cc3)[nH]c2c1,-7.4,2.6,-25.9,15.6,6.1,5.5
CC(=O)Oc1ccc(N(C(C)=O)S(=O)(=O)c2ccc3ccccc3c2)cc1,5.3,11.6,-2.5,30.0,-5.1,11.4
COc1ccc(N(Cc2ccco2)C(=O)c2ccccc2F)cc1OC,-2.1,-5.1,1.4,2.5,14.2,-15.7
Cc1cccc(C(=O)N(Cc2ccco2)c2c(N)n(Cc3ccccc3)c(=O)[nH]c2=O)c1,4.8,68.5*,5.1,19.7,-1.6,-9.4
Cc1ccc(NC(=O)c2ccc(OCC3CCCO3)cc2)c(C)c1 (centres undefined),-8.9,7.3,x,4.3,2.2,11.7
O=C1C2C3C=CC(CO)(O3)C2C(=O)N1c1ccccc1-c1ccccc1 (centres undefined),1.3,35.2,23.4,71.5,105.1*,-8.6
O=C(CN1CCN(Cc2ccccc2)CC1)Nc1ccc([N+](=O)[O-])cc1C(=O)Nc1ccccc1F,27.5,5.1,0.2,30.4,62.5*,23.2
N#Cc1c(C#N)c(SSc2c(C#N)c(C#N)c(N)n2-c2ccccc2)n(-c2ccccc2)c1N,19.0,-1.1,92.5*,88.6*,105.5*,1.4
COc1ccc2[nH]c3c(=O)n(/N=C/[C@H]4C(C)C=C(C)CC4C)c(=O)[nH]c3c2c1 (some centres undefined),7.4,5.5,16.9,1.5,51.0*,-22.6
CC(=O)c1c(C)[nH]c(C(=O)OCC(=O)Nc2ccc(C)cc2[N+](=O)[O-])c1C,63.2*,-1.8,-3.2,79.1,-3.5,40.7
O=C(OCC(=O)N1CCN(c2ccccc2)CC1)c1ccccc1[N+](=O)[O-],20.9,-8.0,-81.0,-61.7,-283.1,6.2
COc1ccc(Br)cc1C(=O)Nc1ccc(C(=O)O)cc1,-32.2,4.9,1.6,7.0,1.8,-16.1
CCN(CC)S(=O)(=O)c1ccc(-c2nnc(SCC(=O)N3CCOCC3)o2)cc1,-8.8,-5.9,-1.6,-7.3,2.0,-13.1
OC(c1cc(-c2cccc(Cl)c2)nc2ccccc12)C1CCCCN1 (centres undefined),-1.3,-36.8,98.5*,90.0*,103.9*,-18.7
O=C(NC1=NCCS1)c1cccc(OC(F)F)c1,-14.0,-31.5,-59.9,-93.8,-206.6,-38.9
COc1ccccc1C=NN=Cc1ccccc1O,-17.2,83.3*,-12.9,-24.0,-263.6,-67.2
